IL-1B inflam inh: inhibitors of inflammasome signaling (IL-1 beta secretion); THP-1 LPS/ATP IL-1B secretion, AlphaLISA, 16 h; active compounds read low; activity change, % at 57.5 µM; 360,000 compounds, 4.7% hits; in the data active means activity change below about -50%; inconclusive means mostly about -30% to -49%
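THP-1 cells pretreated 1 hr with compounds (up to 57.5 uM final), then stimulated with LPS (250 ng/mL final) plus ATP (1.25 mM final); secreted IL-1B measured by AlphaLISA after 16 hr, decreased signal indicating inhibition.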
TDP1 inh: inhibitors of human tyrosyl-DNA phosphodiesterase TDP1; recombinant TDP1, AlphaScreen DNA substrate cleavage; Q9NUW8; Potency, µM (doses to about 130 µM), for the others: at the highest dose activity change, negative = inhibition, usual class: inhibitors; 350,000 compounds, 0.28% hits; further: potency means the concentration at half of the fitted maximal effect; nearly all actives have a fitted effect of over 40% in size
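Compounds were preincubated with Tdp1 (1 nM final) for 15 min at room temperature before substrate (15 nM final) started a 5 min reaction; beads (10 ug/ml final) were then added for 10 min before AlphaScreen detection.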
TDP1 cell noCPT: qHTS for Inhibitors of human tyrosyl-DNA phosphodiesterase 1 (TDP1): qHTS in cells in absence of CPT. DT40 Tdp1-/- hTDP1 cells, no CPT, ATP luminescence, 48 h. Potency, µM (top dose mostly 46.2 µM), for the others: at the top dose activity change, negative = growth inhibition, usual class: inhibitors. 420,000 compounds, 15% hits. AID 686978, 2013; further: potency means the concentration at half of the fitted maximal effect; nearly all actives have a fitted effect of over 55% in size
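Growth of hTDP1-complemented DT40 Tdp1-knockout cells is measured by ATP luminescence after at least 48 hr compound exposure at 37 °C, with DMSO substituting for the 20 nM CPT used in the parallel screen.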
Six1-Eya2 inh: Six1/Eya2 interaction inhibition; Q15475+O00167; AlphaScreen GST-Six1/His-Eya2 binding, biochemical; active compounds read low; activity change, % (no concentration beside the values); 360,000 compounds, 0.56% hits; AID 651725; in the data active means activity change below about -65%; inconclusive means mostly about -30% to -63%
Target sequence (O00167 whole entry, looked up): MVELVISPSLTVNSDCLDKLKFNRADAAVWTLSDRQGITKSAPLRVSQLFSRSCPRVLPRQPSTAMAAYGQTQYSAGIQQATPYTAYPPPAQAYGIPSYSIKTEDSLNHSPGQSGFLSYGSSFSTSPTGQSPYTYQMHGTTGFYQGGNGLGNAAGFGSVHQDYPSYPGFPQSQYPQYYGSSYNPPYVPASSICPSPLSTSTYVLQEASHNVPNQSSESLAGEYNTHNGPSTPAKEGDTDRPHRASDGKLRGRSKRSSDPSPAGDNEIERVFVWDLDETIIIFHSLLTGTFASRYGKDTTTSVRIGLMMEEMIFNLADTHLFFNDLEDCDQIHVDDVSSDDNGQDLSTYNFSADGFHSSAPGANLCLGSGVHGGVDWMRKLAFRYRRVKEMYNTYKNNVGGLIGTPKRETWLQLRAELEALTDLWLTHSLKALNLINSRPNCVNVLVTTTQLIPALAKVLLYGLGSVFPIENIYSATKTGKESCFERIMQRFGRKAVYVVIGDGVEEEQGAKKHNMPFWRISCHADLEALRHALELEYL
Target sequence (Q15475 whole entry, looked up): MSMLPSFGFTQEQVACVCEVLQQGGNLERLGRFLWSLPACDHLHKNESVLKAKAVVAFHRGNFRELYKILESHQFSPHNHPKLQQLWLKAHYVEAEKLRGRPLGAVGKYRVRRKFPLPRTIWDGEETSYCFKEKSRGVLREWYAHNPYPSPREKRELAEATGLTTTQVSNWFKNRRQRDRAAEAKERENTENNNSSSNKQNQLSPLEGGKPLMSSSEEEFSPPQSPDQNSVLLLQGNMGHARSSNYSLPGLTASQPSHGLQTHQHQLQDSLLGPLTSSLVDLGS
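GST-Six1 + His-Eya2 (5X stock: 250/500 nM); Tris pH 8.0, 300 mM NaCl, 0.05% BSA, 0.02% Tween 20; GSH donor/Ni acceptor beads; 1 h 37 °C dark; AlphaScreen readout.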
TDP1 cell CPT: DT40-hTDP1 cell growth loss with CPT. chicken DT40 Tdp1-/-;hTDP1 cells + 20 nM CPT, ATP luminescence, 48 h. Potency, µM (series often up to 46.2 µM), for inactives: at the highest dose activity change, negative = growth inhibition, usual class: inhibitors. 420,000 compounds, 12% hits; further: potency means the concentration at half of the fitted maximal effect; nearly all actives have a fitted effect of over 55% in size
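Chicken DT40 Tdp1-/- cells complemented with human TDP1, 400 cells/well, exposed to compounds plus 20 nM camptothecin for at least 48 h at 37 C; viability read as ATP content by CellTiter-Glo luminescence.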
CtBP-E1A blk: CtBP/E1A binding inhibition; AID 651724; activity change, % (test concentration not listed); 340,000 compounds, 0.49% hits; AlphaScreen GST-E1A/His-CtBP binding, 1536-well; active compounds read low; in the data active means activity change below about -65%; inconclusive means mostly about -30% to -63%
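Homogeneous bead-based format: GST-tagged E1A captured on glutathione donor beads, His-tagged CtBP on nickel acceptor beads; compounds precede bead addition by 2 h at 37 °C.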
Starred values were filed as active, the others as inactive; ? = inconclusive; · = not tested or not shown; ! = a repeat was not active; [ ] = another dose, or the depositor's remark. Only some compounds are listed: those with a hit (about 18% of all), similar ones and a draw of the others. Unless noted, the call rests on the fitted dose curve; in most records, active means well fitted curve in the direction sought with a large enough effect; inconclusive means small, poorly fitted or top-dose-only effect, or another doubt; inactive means no such curve, though single readings can be large; an effect the other way counts as inactive or inconclusive. On the % scale 0 is the no-effect control and ±100 the full control effect.

SMILES	IL-1B inflam inh	TDP1 inh	TDP1 cell noCPT	Six1-Eya2 inh	TDP1 cell CPT	CtBP-E1A blk
C#CCN(C[C@H]1[C@H](OC(=O)NCC2CCCCC2)[C@H](OC(=O)NCC2CCCCC2)C[C@H]2C(=O)N(c3ccccc3)C(=O)[C@@H]12)S(=O)(=O)c1ccc(C)cc1	-3	·	?	-22	-16%	-10
Cc1ccc(OCC(=O)Nc2nc(-c3ccccn3)cs2)c(C)c1	45	0%	?	?	?	?
Cc1nc(NC(=O)c2ccc(Cl)cc2)sc1Cc1ccc2c(c1)OCO2	-7	-5%	3.7µM*	-5	4.1µM*	-3
CC(C)(C)OC(=O)NCCCC[C@H](NC(=O)c1nc[nH]c1C(=O)NC(c1ccccc1)c1ccccc1)C(=O)OC(C)(C)C	-7	9%	?	8	15µM*	-2
COCCCNCCC(CCC(C)C)c1ccc2c(c1)OCO2 (stereo not given)	-70*	·	21µM*	2	?	2
COCCNC(=S)N/N=C(\C)c1ccc(O)cc1	8	3%	?	-5	?	-3
O=C(c1ccc(C(F)(F)F)cc1)C1CCCN(Cc2cccn2-c2ncccn2)C1 (stereo not given)	-73*	0%	26µM*	-7	?	-15
NC(=O)CC(NC(=O)c1cccc(Br)c1)c1ccc(N2CCN(c3ccc(F)cc3)CC2)c([N+](=O)[O-])c1 (stereo not given)	-1	·	13µM*	-5	23µM*	0
Clc1cccc(C2=NC(c3cccs3)=Nc3ccc(Br)cc3N2)c1	·	9%	15µM*	·	16µM*	·
CCC(=O)c1ccccc1OCCCN1CCC(Cc2ccccc2)CC1	-89*	6%	?	-12	?	-3
CCCn1c(NC(=O)c2ccccc2)nc2ccccc21	25	8%	?	17	?	17
Cc1c(Cl)cccc1Nc1nn2c(=O)c3ccc(C(=O)NCCC4=CCCCC4)cc3nc2s1	·	0%	4.6µM*	·	?	·
COc1ccc(NC(=O)CN2C(=O)NC(c3ccccc3)(c3ccccc3)C2=O)cc1	0	10%	?	-2	?	-1
COC(=O)C1Cc2c([nH]c3ccccc23)C(C(C)C)N1 (stereo not given)	6	·	-9%	-5	3%	1
CC(NC(=O)OC(C)(C)C)C(=O)NC(CCC(=O)OCc1ccccc1)C(N)=O (stereo not given)	-8	2%	29µM*	6	-28%	0
COC(=O)c1cc(NC(=O)CN2CCc3cc4c(cc3C2)OCCCO4)cc(C(=O)OC)c1	19	·	?	-2	?	-1
CCCn1c(SCC(=O)NCc2ccc(C)cc2)n[nH]c1=O	-8	6%	13%	5	-18%	-8
Cn1nc(C(=O)NCCc2ccc(Cl)cc2)c2c1-c1ccccc1S(=O)(=O)C2	-5	1%	29µM*	0	?	0
COc1ccc2[nH]c3c(c2c1)CCN1C(=O)C(CC(=O)NC/C=C(\C)CCC=C(C)C)C[C@H](C(=O)N2CCOCC2)[C@@]31CCC1CCCC1 (stereo not given in full)	12	-1%[56.1 µM]	21µM*	6	15µM*	-11
CCN(CC)c1ccc2cc(C(=O)Nc3ccccn3)c(=O)oc2c1	-9	3%	?	11	4.5µM*!	11
Cn1ccc2c(N3CCCCCC3)cc3c(c21)C1CCC3O1 (stereo not given)	10	·	?	?	21µM*	?
Cc1ccnc(SCC(=O)N2CCC(C(N)=O)CC2)n1	11	2%	4%	3	-4%	12
O=C(COC(=O)c1cc(S(=O)(=O)N2CCOCC2)c(Cl)cc1Cl)NC1CC1	-97*	0%	3%	4	3%	-17
Cc1ccccc1Cn1c2ccccc2c2cnn(CC(=O)NCCCN3CCOCC3)c(=O)c21	-72*	1%	-22%	-8	?	-7
Cc1cccc(NC(=O)CSc2nc(-c3ccco3)nc3cc(=O)[nH]n23)c1	·	45µM*	-24%	·	-23%	·
SMILES	IL-1B inflam inh	TDP1 inh	TDP1 cell noCPT	Six1-Eya2 inh	TDP1 cell CPT	CtBP-E1A blk
Cc1ccc(SCC(=O)OCC(=O)NCCCc2ccccc2)cc1	16	-2%	-17%	12	-2%	19
COc1cc2oc(=O)cc(-c3ccc(-c4ccc(OC(F)(F)F)cc4)cc3)c2c(OC)c1OC	63	-1%[56.1 µM]	12µM*	6	16µM*	7
CC[C@H](C)[C@H](N)C(=O)N[C@@H](CCCCN)C(=O)N[C@H](C(=O)N[C@@H](C)C(=O)N[C@H](C(=O)O)C(C)C)C(C)C	·	5%	·	·	·	·
CC1CCCCN1C(=O)C1CCN(c2nc(-c3ccccc3)nc3c2CCC3)CC1 (stereo not given)	-15	5%	15µM*	-7	21µM*	8
Cc1cccc(C)c1OCC(O)Cn1c2ccccc2c2ccccc21 (stereo not given)	-7	-7%	21µM*	11	?	11
CCCCN1C(Nc2ccccc2)=NC[C@@H]1Cc1ccccc1	-15	3%	?	8	23µM*	6
OC(c1cccc(CN2CCCCC2)c1)c1ncc(-c2cccc(C(F)(F)F)c2)[nH]1 (stereo not given)	-10	·	21µM*	-9	15µM*	-20
COC(=O)c1ccc(-n2c(C)cc(C(=O)COC(=O)C3=COCCO3)c2C)cc1	11	4%	?	-4	3%	-12
CCCCCCCNC(=O)C1(CC2CC(c3ccccc3)=NO2)CCN(C(=O)c2ccccc2)CC1 (stereo not given)	0	0%	16µM*	-7	?	1
O=C(NN1CCOCC1)c1cc(-c2cccs2)nc2ccccc12	-5	3%	?	7	-17%	-6
COc1ccc(C(=O)N2CCC3(CCCN(c4cccc(-c5ccccc5)c4)C3)CC2)cc1	·	·	21µM*	·	?	·
CC(C)n1c(SCC(N)=O)nc2c1c(=O)n(C)c(=O)n2C	-6	4%	-8%	-2	0%	2
COc1ccc(/C=N/N=C2/SCC(=O)N2Cc2ccccc2)cc1	4	6%	?	1	-17%	6
Cc1ccc(S(=O)(=O)c2cc(N3CCOCC3)nc(-c3ccccc3)n2)cc1	-11	3%	-12%	-2	5%	4
CCC(CC)C(=O)Nc1c2c(nn1-c1ccc(F)cc1)CS(=O)(=O)C2	5	·	2%	2	17%	11
COc1ccc(CCn2c(N)c(C#N)c3nc4ccccc4nc32)cc1OC	-9	4%	13µM*	-65*	21µM*	-69*
CCCOc1ccc(/C(O)=C2/C(=O)C(=O)N(CCCn3ccnc3)C2c2cccs2)cc1 (stereo not given)	10	11%	0%	1	13%	7
CCOc1ccc(C2=NC(c3cccs3)=Nc3ccc(C(C)C)cc3N2)cc1	·	9%	?	·	?	·
COc1ccc(N2CCN(Cc3nnc(-c4ccc5c(c4)OCO5)o3)CC2)cc1	·	-5%	?	·	?	·
CCOc1ccc(OCC)c(NC(=O)CSc2nc3cccnc3n2C)c1	14	8%	?	-11	?	-1
